# Screening results: PubChem, several laboratories
# Hits are enriched below; roughly 4.2% of the tested compounds scored in any of these assays.
# Mac1 fbg inh: CD11b/CD18-fibrinogen binding inhibition; P05107+P11215; K562 CD11b/CD18 adhesion to fibrinogen, ATPlite luminescence; Mn2+ added to activate the integrin; inhibition, % at 10 µM; 0.54% of 93,000 active; AID 1497;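 active = primary inhibition of 50% or more at 10 µM, then 40% or more on retest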
# Cav3 T inh: human Cav3.2 channel inhibition, primary screen; O95180; Cav3.2-expressing cells, Fluo-4 calcium fluorescence FDSS; hits give low values; B-score at 10 µM; 4% of 100,000 active; AID 449739;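 active = single-dose well whose peak fluorescence ratio is a statistical outlier from its plate by either plate-standardised score or position-corrected B-score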
# PTK2B oligo ant: antagonists of human Pyk2 oligomerization; Q293 cells, Pyk2 FERM NanoBiT luminescence; hits give low values; z-score (the deposit names both 25 µM and 10 µM); 0.83% of 99,000 active; AID 1347419;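 active = Z-score of -3 or lower, scaled per plate to the spread of control and sample wells; inactive = z-score above -3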;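 also: negative z-score means lost luminescence so less FERM oligomerization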
# Target sequence (Q14289 whole entry, looked up): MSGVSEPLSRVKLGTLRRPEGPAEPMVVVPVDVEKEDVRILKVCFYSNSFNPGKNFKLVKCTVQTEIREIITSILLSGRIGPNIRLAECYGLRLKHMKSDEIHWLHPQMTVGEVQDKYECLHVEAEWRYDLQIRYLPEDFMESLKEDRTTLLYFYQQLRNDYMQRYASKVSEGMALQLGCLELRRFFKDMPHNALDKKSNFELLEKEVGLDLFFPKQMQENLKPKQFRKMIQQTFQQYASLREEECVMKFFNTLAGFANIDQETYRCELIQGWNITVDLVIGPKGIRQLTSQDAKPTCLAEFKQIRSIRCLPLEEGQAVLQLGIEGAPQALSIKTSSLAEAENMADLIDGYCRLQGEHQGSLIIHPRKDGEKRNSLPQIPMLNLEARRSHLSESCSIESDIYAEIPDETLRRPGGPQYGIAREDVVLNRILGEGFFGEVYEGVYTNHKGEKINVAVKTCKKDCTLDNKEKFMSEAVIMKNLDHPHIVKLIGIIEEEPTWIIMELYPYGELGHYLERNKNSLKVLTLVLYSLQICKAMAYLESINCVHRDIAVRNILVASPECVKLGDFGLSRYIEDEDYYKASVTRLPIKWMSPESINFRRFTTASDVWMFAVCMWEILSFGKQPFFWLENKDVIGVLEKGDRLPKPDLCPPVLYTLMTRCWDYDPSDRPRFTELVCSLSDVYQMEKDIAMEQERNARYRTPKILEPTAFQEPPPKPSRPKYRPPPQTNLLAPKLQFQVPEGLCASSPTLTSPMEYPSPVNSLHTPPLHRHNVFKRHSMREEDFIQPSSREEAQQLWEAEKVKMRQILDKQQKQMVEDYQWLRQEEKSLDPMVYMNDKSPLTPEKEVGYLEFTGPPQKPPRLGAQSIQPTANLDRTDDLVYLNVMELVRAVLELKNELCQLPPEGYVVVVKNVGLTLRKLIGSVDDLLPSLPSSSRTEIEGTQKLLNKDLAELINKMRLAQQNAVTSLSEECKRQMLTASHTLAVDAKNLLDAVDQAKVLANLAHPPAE
# Ec RNAP inh: blocks E. coli RNA polymerase transcription | P0A8V2 | AID 559 | fluorescence transcription assay | 0.2% of 62,000 active | inhibition, %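 (tested at 10 µM)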; in the data active = inhibition above about 20%;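 also: 0% = enzyme without compound and 100% = no enzyme blank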
# Mac1 fbg enh: increases human CD11b/CD18 adhesion to fibrinogen. K562 CD11b/CD18 adhesion to fibrinogen, ATPlite luminescence. activation, % at 10 µM. 0.07% of 93,000 active. P05107+P11215;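 active = 10 µM primary screen giving 50% or more activity, confirmed by 40% or more on retest at that dose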
# An asterisk follows results filed as active; nt = not tested or not shown.
SMILES,Mac1 fbg inh,Cav3 T inh,PTK2B oligo ant,Ec RNAP inh,Mac1 fbg enh
O=C(/C=C/c1ccccc1)NC(=S)NNC(=O)Cc1cccs1,nt,-4.08*,0.04,nt,nt
CN(Cc1ccccc1)Cc1nc2c(c(=O)n(C)c(=O)n2C)n1Cc1ccc(F)cc1,-5.8,-4.33*,-1,-1.2,10.3
COc1ccc(-n2c(NC(=O)c3ccc(Br)o3)c(C#N)c3nc4ccccc4nc32)cc1,90.1*,nt,nt,nt,-11.4
CCOC(=O)c1c(NC(=O)CSc2nnc(CNc3ccc(OC)cc3)n2C)sc(C)c1C,1.5,-6.64*,0.43,10.2,0.5
Cc1ccc(NC(=O)CSc2ccc3nnc(CCNC(=O)c4ccccc4)n3n2)c(C)c1,-7.5,nt,nt,nt,7.5
Nc1c(C(=O)Nc2ccccc2F)sc2nc(Cc3ccccc3)cc(C(F)(F)F)c12,6.4,-3.37*,0.5,nt,-1.7
CN(C)c1ccc(/C=C/c2ccncc2)cc1,-26.0,-3.69,-0.07,-11.3,1.1
C=CCc1ccc(OCC(O)COc2ccc(CC=C)cc2OC)c(OC)c1,6.4,-8.86*,-1.75,nt,1.5
CCCN1C=CC(=C2C(=O)c3ccccc3C2=O)C=C1,94.9*,1.55,0.99,10.0,-9.6
O=C(O)CCC(=O)Nc1ccccc1C(=O)NCc1ccco1,nt,-0.0835,2.04,nt,nt
CCCCc1ccc(CC2S/C(=C(\C#N)C(=O)N3CCOCC3)N(c3ccccc3)C2=O)cc1 (configuration not stated),1.3,-3.89*,0.33,nt,-4.4
CCOC(=O)c1cnc2ccc(OC)cc2c1Nc1ccc2c(c1)OCCO2,7.7,-3.43,-3.95*,nt,1.2
COc1ccc(COc2ccccc2C(=O)Nc2ccccn2)cc1[N+](=O)[O-],nt,nt,0.05,nt,nt
CC(C)Oc1ccc(CNC(=O)CC(c2ccccc2)c2cc(Cl)ccc2O)cc1 (configuration not stated),nt,-3.47*,-2.58,nt,nt
O=C(CSc1nnc(-c2c[nH]c3ccccc23)o1)N(Cc1ccccc1)c1ccc(F)cc1,nt,-2.46,-3.32*,-9.1,nt
O=C(NCc1ccncc1)C(F)(F)C(F)(F)C(=O)NCc1ccncc1,-3.3,-0.181,0.49,9.8,-4.3
Cc1nc(C(=O)N(C)C)nn1-c1ccc(Cl)cc1Cl,10.1,0.608,0.34,nt,4.6
O=C(Cn1nnc(-c2ccc(Cl)cc2)n1)NC1CCN(Cc2ccccc2)CC1,5.6,-5.91*,1.28,2.9,-3.3
CC(C)OC(=O)C(C)Oc1ccc(C(=O)NCCc2ccccc2)cc1 (configuration not stated),-10.8,-0.867,0.78,nt,5.7
Clc1ccccc1-c1nnn(Cc2ccc(-c3nn[nH]n3)cc2)n1,-0.8,-4.85*,-0.5,-5.6,2.1
COc1ccc(S(=O)(=O)N2CCOC2CNC(=O)C(=O)NCCc2c[nH]c3ccccc23)cc1C (configuration not stated),nt,-3.47*,nt,nt,nt
CC1CCCC(C)N1CC(C)(C)NS(=O)(=O)c1ccc(Cl)cc1 (configuration not stated),-1.1,-0.176,-0.3,nt,-3.5
O=S(=O)(NCCSCc1c(Cl)cccc1Cl)c1ccc2c(c1)OCCO2,13.3,-3.56,-4.34*,nt,-2.6
C=CCn1c(CNc2ccccc2)nnc1SCC(=O)N/N=C/c1ccccc1O,7.1,-3.23,1.02,nt,-4.4
CCN(CC)C(=O)CSc1nc(-c2cccs2)cc(-c2cccs2)c1C#N,nt,-5.99*,-1.47,nt,nt
SMILES,Mac1 fbg inh,Cav3 T inh,PTK2B oligo ant,Ec RNAP inh,Mac1 fbg enh
COC(=O)c1ccc(COC(=O)c2ccccn2)cc1,10.4,0.117,0.7,8.9,-0.8
CC(C)Oc1ccc(C2CC(=O)N(c3ccc(N(C)C)cc3)C2=O)cc1 (configuration not stated),nt,0.17,-4.23*,nt,nt
CC(C)CCNC(=O)CN(C(=O)Cn1nnc(-c2ccccc2F)n1)c1cccc2c1CCCC2,nt,-7.99*,-1,nt,nt
C=C(C)Cn1c(N2CCC(Cc3ccccc3)CC2)nc2c1c(=O)[nH]c(=O)n2C,nt,-4.02*,-1.39,nt,nt
CCN(CC(=O)NC(C)(C)C)C(=O)CCl,-3.3,nt,nt,nt,2.5
O=C(NCC1CC1)C1(C(F)(F)F)C/C(=C\Cc2ccccc2)CCCO1 (configuration not stated),nt,0.0898,nt,nt,nt
Cc1ccc(NC(=O)Cc2nnc(SCC(=O)c3ccc(Br)cc3)n2C)cc1,-6.9,-1.14,-0.28,nt,0.0
C/C(=N\NC(=O)CN1CCN(Cc2ccc(C)cc2)CC1)c1ccncc1,-4.6,nt,nt,nt,2.3
CC(C)Oc1ccc(C2CC(=O)NC3=C2C(=O)CCC3)cc1 (configuration not stated),nt,nt,0.72,22.5*,nt
CC1CCCN(c2nc3c(c(=O)[nH]c(=O)n3C)n2Cc2ccccc2Cl)C1 (configuration not stated),20.4,-6.1*,nt,6.5,-8.1
COc1cccc(NC(=O)N2CCN(c3cccc(C)c3)C(C)C2)c1 (configuration not stated),nt,-4.89*,-0.3,4.7,nt
COc1ccc(Cl)cc1C(=O)NNC(=S)NC(=O)c1cc(-c2ccccc2)nc2ccccc12,16.1,nt,-0.05,nt,62.4*
Cc1ccc(S(=O)(=O)N2CCN(C(=O)N3CCOCC3)C2C(C)C)cc1 (configuration not stated),-12.4,-0.422,-0.2,-1.2,0.5
N#C/C(=C\c1cc(Cl)cc(Cl)c1O)C(=O)NC1CCCCC1,5.6,-2.54,0.95,nt,1.9
Cc1c(C(=O)Nc2ccc(Cl)cc2)c2ccccn2c1C(=O)c1ccc([N+](=O)[O-])cc1,-45.2,-7.05*,0.59,nt,35.1
CCCCC(NC(=O)c1ccccc1)C(=O)OCC(=O)N1c2ccccc2Sc2ccccc21 (configuration not stated),nt,-7.16*,-0.9,nt,nt
N#Cc1c(N)nc(SCc2ccncc2)c(C#N)c1-c1cccs1,-8.7,-1.25,-3.86*,12.4,2.0
Cc1ccc(CNCCC2=CCCCC2)cc1,9.1,0.0831,0.51,nt,-3.2
O=C(CSCc1ccccc1)Nc1ccc(F)c(F)c1,15.3,nt,nt,nt,5.2
O=C(NC1CCCCC1)c1nc2c(nnn2Cc2ccccc2Cl)c(=O)[nH]1,nt,-5.3*,-0.42,4.6,nt
CCn1c(=O)c(C(=O)CN2c3ccccc3CC2C)c(N)n(Cc2ccccc2)c1=O (configuration not stated),5.0,nt,nt,nt,7.3
CCOc1ccc(C(c2c(C)[nH][nH]c2=O)c2c(C)[nH][nH]c2=O)cc1OC,5.3,0.351,0.29,nt,-3.0
O=C(Cc1ccccc1)NCCSCc1ccco1,-9.5,-0.179,0.63,7.3,-2.4
O=C(COc1ncnc2c(Cl)cc(Cl)cc12)NCCC1=CCCCC1,-21.5,-0.13,-0.01,nt,31.5
COc1cccc(Cn2cnc3c(NS(=O)(=O)c4ccc(Cl)cc4)c(C)c(C)cc32)c1,2.9,1.07,0.96,nt,1.1
Cc1cccc(Cn2c(N3CCCCC3C)nc3c2c(=O)[nH]c(=O)n3C)c1 (configuration not stated),nt,-3.76*,nt,1.6,nt
CCOc1cc(-c2cc(-c3ccc(N)cc3)nc(N)c2C#N)ccc1O,-3.4,0.188,-3.76*,-29.6,-2.5
C=CCOC(=O)C1=C[C@H](C2CCCCC2)[C@@H](CCCO)[C@H](OCC)O1,nt,-0.63,nt,nt,nt
O=C(NCc1ccco1)c1ccccc1Nc1ccc(F)cc1,-47.3,-6*,1.01,2.8,3.0
